This note sets out measurements from PubChem BioAssay (EPA / NIEHS).

The structures appear in SMILES notation. Results filed as inconclusive are left out. Calls of active or inactive are those of the source. The calls were made as follows: active = hit-call score of the fitted dose curve at least 0.9, where 1 is the maximum; inconclusive = response in the unintended direction; inactive = score below 0.9.

The test in a line: CLD_ACTIN_6hr: CellzDirect (CLD) Gene Expression Assay for Baseline Control (Actin) at 6 hours (AID 2283676).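 Also: active means increased actin mRNA relative to DMSO vehicle.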 The procedure: CLD_6hr is a cell-based, multiplexed-readout assay that uses hepatocyte, a human liver primary cell, with measurements taken at 6 hours after chemical dosing in a 96-well plate.CLD_ACTIN_6hr is one of 16 assay component(s) measured or calculated from the CLD_6hr assay. It is designed to make measurements of mRNA induction, a form of inducible reporter, as detected with chemiluminescence signals by Quantitative Nuclease Protection Assay (qNPA) technology.Data from the assay component CLD_ACTIN_6hr was analyzed at the endpoint, CLD_ACTIN_6hr, in the positive analysis fitting direction relative to DMSO as the negative control and baseline of activity. Using a type of inducible reporter, gain-of-signal activity can be used to understand changes in the reporter gene as they relate to the gene ACTA1. Furthermore, this assay endpoint can be referred to as a secondary readout, because this assay has produced multiple assay endpoints where this one serves a background control function. To generalize the intended target to other relatable targets, this assay endpoint is annotated to the background measurement intended target family, where subfamily is baseline control.
Human hepatocyte cultures were treated daily for two consecutive days with fresh dosing solutions containing appropriate concentrations of the 320 ToxCast chemicals (chemical identities were blinded to CellzDirect and other ToxCast collaborators), vehicle control (0.2% DMSO), and positive control inducers as summarized in Table 1. Due to the large number of treatment groups and chemicals examined, the ToxCast chemicals were divided into two groups (spanning two independent cultures of hepatocytes from separate donor preparations (Hu778: ToxCast plates 1 and 2; Hu776: ToxCast plates 3 and 4). Each preparation of human hepatocyte cultures was treated with respective vehicle control, medium only control, set of six positive controls/reference chemicals for the five hepatic receptor pathways, and a subset of eight of the ToxCast chemicals (indoxacarb, pyrithiobac-sodium, norflurazon, cyhalofop-butyl, methomyl, thiram, acetochlor, and propiconazole). These replicate data, coupled with internal replicates designed within the blinded ToxCast chemical library, provided additional data to evaluate interindividual differences between hepatocyte preparations and their potential impact on chemical profiles.Cell morphology and integrity were evaluated using phase-contrast microscopy as an indicator of hepatocyte cell health (Tyson & Green, 1987). Cultures for each treatment group (i.e., media, vehicle [0.2% DMSO], positive control inducers [multiple concentrations], and the ToxCast chemicals [multiple concentrations]) were observed and cell morphology was assessed relative to vehicle control cultures at each harvest time point (0, 6, 24, or 48 h). […] Images were evaluated at the conclusion of the study to assess changes in cell integrity and account for the effects of chemical exposure on uncharacteristic changes in concentration-dependent gene expression profiles. The results from these determinations of apparent cytotoxicity were annotated (yes/no) alongside the corresponding qNPA data for reference.At the conclusion of each treatment period, hepatocyte cultures (96-well) were washed with 1 volume of HBSS, lysed by addition of 25 ul ArrayPlate lysis buffer (HTG, Tucson, AZ), and 70 ul/well of Denaturation Oil, denatured by incubation at 95C for 10 min, and frozen at approximately -70C until analysis by nuclease protection assay (qNPA) (Roberts et al., 2007). For qNPA analysis, cell lysates were thawed at 50C for approximately 30 min, qNPA probes were added, and samples were incubated at 95C for 10 min to begin the detection process by denaturing the target RNA, dissociating the duplexes and secondary structure hybridization. At the conclusion of the hybridization period, S1 nuclease reagent was added to each sample to digest all nonprotected nucleotides at 50C for 60-90 min. […]
As to `CC(C)(C)C(O)/C(=C\c1ccc(Cl)cc1Cl)n1cncn1` (stereo not given), the result was inactive.

`COc1cc(OC)nc(NC(=O)NS(=O)(=O)c2cc(NC=O)ccc2C(=O)N(C)C)n1`: the call was inactive.

As for `ClC1C(Cl)C(Cl)C(Cl)C(Cl)C1Cl` (stereo not given), the compound was called inactive.

For `CCN(CC)C(=O)SCc1ccc(Cl)cc1`, the compound was called inactive.

With `Cc1cc(C)nc(NC(=O)NS(=O)(=O)c2ccccc2C(=O)OC2COC2)n1`, the result was inactive.

With `CCOC1Oc2ccc(OS(C)(=O)=O)cc2C1(C)C` (stereo not given), the compound was classed as inactive.

Turning to `O=C(O)C(F)(F)C(F)(F)C(F)(F)C(F)(F)C(F)(F)C(F)(F)C(F)(F)F`, the result was inactive.

For the compound `CCOCN(C(=O)CCl)c1c(C)cccc1CC`, the compound was called inactive.

Regarding `CCCN(CCOc1c(Cl)cc(Cl)cc1Cl)C(=O)n1ccnc1`, the outcome was inactive.

Regarding `CNC(=O)Oc1ccccc1OC(C)C`, the result was inactive.

Turning to `O=C(NC(=O)c1c(F)cccc1F)Nc1ccc(OC(F)(F)C(F)OC(F)(F)F)c(Cl)c1` (stereo not given), the call was inactive.

As for `CCC(C)(C)C(=O)OC1=C(c2ccc(Cl)cc2Cl)C(=O)OC12CCCCC2`, the call was inactive.

`COC(=O)c1ccccc1S(=O)(=O)NC(=O)Nc1nc(C)nc(OC)n1`: the outcome was inactive.

For `CCC(C)(NC(=O)c1cc(Cl)c(C)c(Cl)c1)C(=O)CCl` (stereo not given), the result was inactive.

As for `CC(C)OC(=O)Nc1cccc(Cl)c1`, the compound was classed as inactive.

For the compound `C#CCN1C(=O)COc2cc(F)c(N3C(=O)C4=C(CCCC4)C3=O)cc21`, the result was inactive.

With `Clc1ccccc1-c1nnc(-c2ccccc2Cl)nn1`, the call was inactive.

Take `O=C(Nc1ccccc1)Nc1cnns1`: the compound was classed as inactive.

Take `CC1(c2ccc(Oc3ccccc3)cc2)OC(=O)N(Nc2ccccc2)C1=O` (stereo not given): the compound was classed as inactive.

As for `COC(=O)c1ccccc1CS(=O)(=O)NC(=O)Nc1nc(OC)cc(OC)n1`, the call was inactive.

As to `CCCN(CCC)c1c([N+](=O)[O-])cc(C(F)(F)F)cc1[N+](=O)[O-]`, the result was inactive.

On to `C[C@H]1[C@H](c2ccc(Cl)cc2)SC(=O)N1C(=O)NC1CCCCC1`, for which the compound was classed as inactive.

As to `CC(C)(C)C(O)C(Oc1ccc(Cl)cc1)n1cncn1` (stereo not given), the compound was classed as inactive.

For the compound `O=C(O)COc1ccc(Cl)cc1Cl`, the outcome was inactive.

Regarding `Oc1ccc(Cl)cc1Cc1ccccc1`, the compound was called inactive.

Consider `[2H]C1([2H])[n+]2ccccc2-c2cccc[n+]2C1([2H])[2H]`, for which the compound was classed as inactive.

On to `O=C(O)CCCOc1ccc(Cl)cc1Cl`, for which the compound was called inactive.

For `N#CN`, the result was inactive.

Consider `O=S(=O)(O)C(F)(F)C(F)(F)C(F)(F)C(F)(F)C(F)(F)C(F)(F)C(F)(F)C(F)(F)F`, for which the result was inactive.

Turning to `O=S1OCC2C(CO1)C1(Cl)C(Cl)=C(Cl)C2(Cl)C1(Cl)Cl` (stereo not given), the compound was classed as inactive.

Take `OCCOc1ccccc1`: the compound was classed as inactive.

Turning to `CNC(=O)CSP(=S)(OC)OC`, the compound was classed as inactive.

For `COP(=O)(OC)OC=C(Cl)Cl`, the compound was classed as inactive.

With `CNC(=O)Oc1cccc(N=CN(C)C)c1`, the outcome was inactive.

`CC[C@H](C)[C@H]1O[C@]2(C=C[C@@H]1C)C[C@@H]1C[C@@H](C/C=C(\C)[C@@H](O[C@H]3C[C@H](OC)[C@@H](O[C@H]4C[C@H](OC)[C@@H](O)[C@H](C)O4)[C@H](C)O3)[C@@H](C)/C=C/C=C3\CO[C@@H]4[C@H](O)C(C)=C[C@@H](C(=O)O1)[C@]34O)O2` (tested in a mixture with another compound): the compound was called inactive.
